# Assay results taken from PubChem BioAssay AID651610 (Broad Institute, 2012).
# About 3,900 (1.1%) of roughly 360,000 compounds were called active.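 The calls were made as follows: active = mean replicate inhibition score of at least 50 and every replicate individually at or above 50; inconclusive = only one of the two criteria met; inactive = mean below 50 and not all replicates reaching 50.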 The entries come from a sample that favours actives as a whole.
# Assay: blockers of JRFL envelope-mediated fusion – HeLa-JRFL effector, CEM21 target cells, luciferase, primary screen (AID 651610);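 also: 0% = plate neutral controls and 100% = maraviroc near 300 nM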
# Conditions: HeLa-JRFL Env/CEM21 cell fusion, stronger effect = higher value; at 16.7 µM unless noted
row,SMILES,inhibition
1,C=CCn1c(C)cc(C2=NNC(=NCC)SC2)c1C,68.8% [at 12.3 µM] (active)
2,CC(C)OCCCNc1nc2c(c(=O)n(Cc3ccccc3F)c(=O)n2C)n1C,4.04% [at 12.3 µM] (inactive)
3,CO[C@@H]1CN(C)C(=O)c2cc(NC(=O)C3CCOCC3)ccc2OC[C@H](C)N(C)C[C@H]1C,0.584% (inactive)
4,CN(C)[C@@H]1C(=O)C(C(N)=O)=C(O)[C@@]2(O)C(=O)C3=C(O)c4c(O)ccc(Cl)c4[C@@H](O)[C@H]3C[C@@H]12,71.9% [at 12.3 µM] (active)
5,CN1CCN(C(=O)C[C@H]2CC[C@@H](NC(=O)c3ccc4c(c3)OCO4)[C@H](CO)O2)CC1,-2.25% (inactive)
6,CC1(Cc2cccc(C#N)c2)C(=O)Nc2ccc(-c3cccc(C(F)(F)F)c3)cc21 (stereo not given),76.4% [at 12.3 µM] (active)
7,O=C(C[C@H]1C[C@@H]2c3cc(NS(=O)(=O)c4ccc(F)cc4)ccc3O[C@@H]2[C@H](CO)O1)NCc1cccc(F)c1,54.4% (inactive)
8,COc1cccc(CNc2nc(NCc3ccccc3OC)nc3ccsc23)c1,72.3% [at 12.3 µM] (active)
9,CN1CCN(C(=O)C[C@@H]2C[C@H]3c4cc(NC(=O)NC5CCCC5)ccc4O[C@H]3[C@H](CO)O2)CC1,-16.8% (inactive)
10,COc1ccc(CCN2C(=O)N(c3ccc(OC)cc3)C(=O)C2CC(=O)Nc2ccc(OC)cc2)cc1 (stereo not given),9.15% [at 12.3 µM] (inactive)
11,CN1CCN(S(=O)(=O)c2cccc(C(=O)N3CCc4ccccc43)c2)CC1,-15.7% [at 12.3 µM] (inactive)
12,C[C@H](CO)N1C[C@H](C)[C@H](CN(C)S(=O)(=O)c2ccc(F)cc2)Oc2ncc(-c3ccc(F)cc3)cc2C1=O,24.9% (inactive)
13,C[C@H](CO)N1C[C@H](C)[C@H](CN(C)Cc2cccnc2)Oc2ncc(C3=CCCC3)cc2C1=O,0.845% (inactive)
14,C[C@H]1CN([C@@H](C)CO)C(=O)c2cccc(NS(=O)(=O)c3ccc(F)cc3)c2O[C@@H]1CN(C)CC1CC1,-1.23% (inactive)
15,C[C@@H]1CN([C@H](C)CO)C(=O)c2cc(NS(=O)(=O)c3ccccc3)ccc2O[C@H]1CN(C)C(=O)Nc1ccc2c(c1)OCO2,-19.2% (inactive)
16,CCCCNC(=O)C[C@@H]1C[C@@]2(C(=O)OC)CC(C)(C)CC=C2N(Cc2ccco2)C1=O,5.33% [at 12.3 µM] (inactive)
17,O=C(COc1ccccc1Cl)N1N=C(c2cccs2)CC1c1ccco1 (stereo not given),-7.8% [at 12.3 µM] (inactive)
18,COCC(=O)N(C)C[C@H]1Oc2ncc(-c3ccc(C)cc3)cc2C(=O)N([C@@H](C)CO)C[C@@H]1C,-0.608% (inactive)
19,C[C@@H]1CCCCO[C@@H](CN(C)C(=O)Nc2cccc3ccccc23)[C@H](C)CN([C@H](C)CO)C(=O)c2cc(NS(C)(=O)=O)ccc2O1,-3.83% (inactive)
20,O=C(COC(=O)COc1cc(Cl)c(Cl)cc1Cl)NC1CC1,1.57% [at 12.3 µM] (inactive)
21,CC(C)NC(=O)N(C)C[C@H]1Oc2ncc(-c3cccc(C#N)c3)cc2C(=O)N([C@@H](C)CO)C[C@H]1C,8.57% (inactive)
22,C[C@@H]1CN([C@H](C)CO)S(=O)(=O)c2ccc(C#C[C@@H](C)O)cc2O[C@H]1CN(C)C(=O)C1CCCCC1,-6.31% (inactive)
23,COc1cccc(S(=O)(=O)N[C@H]2CC[C@@H](CCN)O[C@H]2CO)c1,-38.7% (inactive)

row,SMILES,inhibition
1,CCS(=O)(=O)N[C@@H]1CC[C@@H](CC(=O)NCC2CC2)O[C@H]1CO,-3.04% (inactive)
2,CN1C(=O)c2cc(NC(=O)c3cnccn3)ccc2OC[C@@H]2O[C@H](CC(=O)O)CC[C@@H]21,-25.8% (inactive)
3,Cc1occc1C(=O)Nc1cccc(S(=O)(=O)N2CCOCC2)c1,-25.4% [at 12.3 µM] (inactive)
4,Cc1cccc(N(CC(O)CN(C)C)S(=O)(=O)c2ccccc2)c1 (stereo not given),-28.3% [at 12.3 µM] (inactive)
5,C[C@@H]1CN([C@H](C)CO)S(=O)(=O)c2ccc(C#CCN(C)C)cc2O[C@@H]1CN(C)C,5.39% (inactive)
6,Cc1ccc(S(=O)(=O)Nc2cccc3c2O[C@H](CN(C)S(=O)(=O)c2cn(C)cn2)[C@H](C)CN([C@H](C)CO)C3=O)cc1,-8.23% (inactive)
7,C=CC[n+]1c(-c2ccc(C)cc2)csc1NNC(=O)Nc1ccccc1,77.7% [at 12.3 µM] (active)
8,O=C(Nc1ccc(N2CCN(C(=O)c3ccccc3)CC2)c(Cl)c1)c1ncn[nH]1,5.87% [at 12.3 µM] (inactive)
9,C[C@@]12C(=O)N(c3cccc(Br)c3)C(=O)N1[C@H](c1ccc(Cl)cc1)[C@@H]1C(=O)N(C3CCCCC3)C(=O)[C@@H]12,-9.25% [at 12.3 µM] (inactive)
10,CCCOc1cccc(C(=O)NCCCNC(=O)c2cccnc2)c1,11.1% [at 12.3 µM] (inactive)
11,Cc1nn(Cc2ccc(Cl)c(Cl)c2)c(C)c1NC(=O)c1cc(C2CC2)on1,-1.78% [at 12.3 µM] (inactive)
12,CCCC(=O)Nc1ccc(C(=O)N/N=C/c2ccc[nH]2)cc1,66.2% [at 12.3 µM] (active)
13,CC1CCN(C(=O)COC(=O)c2cc(S(=O)(=O)N3CCOCC3)ccc2Cl)CC1,5.19% [at 12.3 µM] (inactive)
14,C[C@@H]1CN([C@H](C)CO)C(=O)c2cccc(NC(=O)Nc3ccccc3)c2O[C@H]1CN(C)Cc1ccccc1,9.88% (inactive)
15,C[C@@H]1CN([C@H](C)CO)C(=O)Cc2cc(NC(=O)CCCN(C)C)ccc2O[C@@H]1CN(C)S(=O)(=O)c1cccs1,-1.4% (inactive)
16,Cc1ccc(CN(CC(=O)NC2CCCCC2)C(=O)c2csnn2)cc1,-2.9% [at 12.3 µM] (inactive)
17,CCCCn1c(SCc2ncc(-c3ccccc3)o2)nc2cc(S(N)(=O)=O)ccc21,32.4% [at 12.3 µM] (active)
18,CCC(C)c1ccccc1N1CC(C(=O)N2CCN(S(=O)(=O)c3ccc(F)cc3)CC2)CC1=O (stereo not given),18.5% [at 12.3 µM] (inactive)
19,Cn1c(-c2sccc2OCc2cccc(C(F)(F)F)c2)n[nH]c1=S,63.4% [at 12.3 µM] (active)
20,COc1ccc(S(=O)(=O)N(C)C[C@@H]2OCCCC[C@@H](C)Oc3ccc(NS(=O)(=O)c4ccccc4)cc3C(=O)N([C@@H](C)CO)C[C@H]2C)cc1,-2.53% (inactive)
21,COc1cccc(-c2cnc3c(c2)C(=O)N([C@H](C)CO)C[C@H](C)[C@H](CN(C)C(=O)NC(C)C)O3)c1,7.31% (inactive)
22,COCCNc1nc(NCc2ccc(NC(C)=O)cc2)c2sccc2n1,-25.8% [at 12.3 µM] (inactive)
